# Test results published in PubChem BioAssay.
# Inconclusive results are not listed. For some of these results: Results with a measured potency or affinity are listed apart. Activity calls are given as the source filed them. Unless noted, the limit is not given here; nearly all actives have AC50 up to about 26 µM.
# Legend:
# [1] = test system: Aerobactin synthetase IucA (Klebsiella pneumoniae); assay: IucA aerobactin synthetase inhibitors, biochemical, Tocris library, absorbance (AID 1345561; call rule not given here;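 also: 100% = enzyme without compound and 0% = no enzyme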); conditions: purified IucA enzyme assay, absorbance (OD) read-out; stronger effect = lower value;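 tested at 8 µM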
# [2] = growth inhibition of DIPG glioma cells, dose response, cell-based, SU-DIPG-XVII, MIPE5.0, CellTiter-Glo, qHTS (AID 1347060); conditions: SU-DIPG-XVII viability, CellTiter-Glo ATP luminescence;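 also: cells exposed to compound for 48 hours before viability readout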
# [3] = growth inhibition of DIPG glioma cells, dose response, cell-based, SU-DIPG-XIII, MIPE4.0, CellTiter-Glo, qHTS (AID 1347061; cut-off not given, nearly all actives have AC50 up to about 37 µM;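 also: cells exposed to compound for 48 hours before readout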); conditions: SU-DIPG-XIII viability, CellTiter-Glo ATP luminescence
# [4] = growth inhibition of DIPG glioma cells, dose response, cell-based, JHH-DIPG-1, MIPE4.0, CellTiter-Glo, qHTS (AID 1347062; cut-off not given, nearly all actives have AC50 up to about 27 µM;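 also: cells exposed to compound for two days before readout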); conditions: JHH-DIPG-1 viability, CellTiter-Glo ATP luminescence
# [5] = growth inhibition of DIPG glioma cells, dose response, cell-based, SU-DIPG-IV, MIPE4.0, CellTiter-Glo, qHTS (AID 1347063; cut-off not given, nearly all actives have AC50 up to about 30 µM;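 also: compound exposure lasted 48 hours before the viability readout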); conditions: SU-DIPG-IV viability, CellTiter-Glo ATP luminescence
# [6] = growth inhibition of DIPG glioma cells, dose response, cell-based, SU-DIPG-XIII, MIPE5.0, CellTiter-Glo, qHTS (AID 1347064; cut-off not given, nearly all actives have AC50 up to about 23 µM;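 also: cells exposed to compound for 48 hours before the viability read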); conditions: SU-DIPG-XIII viability, CellTiter-Glo ATP luminescence
# [7] = viability loss in pontine glioma line – cell-based, SU-DIPG-XXV, MIPE5.0, CellTiter-Glo, qHTS, dose response (AID 1347065); conditions: CellTiter-Glo ATP luminescence;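 also: cells exposed to compound for 48 hours before ATP readout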
# [8] = SU-DIPG-VI glioma cell viability, MIPE4.0 library, CellTiter-Glo luminescence, qHTS (AID 1347066; cut-off not given, nearly all actives have AC50 up to about 30 µM;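 also: cells exposed to compound for 48 hours before readout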); conditions: CellTiter-Glo ATP luminescence
# [9] = JHH-DIPG-1 glioma cell viability, MIPE5.0 library, CellTiter-Glo luminescence, qHTS (AID 1347067); conditions: JHH-DIPG-1 glioma viability, CellTiter-Glo ATP luminescence;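 also: cells exposed to compound for 48 hours before readout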
# [10] = SU-DIPG-XXV glioma cell viability, MIPE5.0 library, qHTS (AID 1347068; cut-off not given, nearly all actives have IC50 up to about 30 µM;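 also: cells exposed to compound for 48 hours before viability readout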)
# [11] = sensitizers of A549 cells to miR-34 induction, primary screen, imaging, A549 dox-inducible miR-34, nuclei and caspase counts (AID 1347080;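 active = compounds whose cell count with miR-34 switched on is under 0.7 times the count with it off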); conditions: A549 miR-34 inducible, Hoechst nuclei count, 48 h
# [12] = viability rescue of complex I mutant cybrids, primary screen, cell-based, galactose medium, ATP luminescence (AID 1645843;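 active = z-score of at least 1.8 in each of two replicates, scored against plate mean and spread of sample wells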;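 also: positive z means more ATP and so rescue of galactose-driven cybrid death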); conditions: complex I mutant cybrid cells, 72 h, stronger effect = higher value
# [13] = liver-stage malaria parasite growth inhibition, primary screen, cell-based, HepG2, luciferase luminescence, HepG2 viability (AID 624349; in the data active = parasite load remaining mostly below about 12%, no sharp cut-off; inactive = mostly above about 10%;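 also: 100% = mean of DMSO negative control wells on the same plate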); conditions: P. berghei liver stage in HepG2, luciferase luminescence, concentration not given here; parasite load remaining: stronger effect = lower value; viability: measured here: HepG2 viability without parasites
# [14] = differential killing of epithelial or mesenchymal cells, primary screen, imaging, PC-3E GFP, TEM4-18 mCherry, co-culture (AID 1345086;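 active = compounds killing one labelled cell type while sparing the other, by normalised counts and ratio limits, not self-fluorescent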;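 as to all read-outs here: cells exposed to compound for 72 h before imaging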;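 as to red/green cell ratio (normalised): normalised mesenchymal count divided by normalised epithelial count so high means epithelial killing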); conditions: imaging cell counts, at 1 µM; for red/green cell ratio (normalised): actives lie on both sides, counts scaled to control wells, 1 = unselective
# [15] = modifiers of HSF1 nuclear foci, imaging, Selleck Cancer Library (AID 1347162; in the data active = plate-normalised HSF1 focus index below about 0.46); conditions: human cells, at 10 µM; SSMD: measured here: HSF1 foci SSMD mean; cell count: measured here: cell number; plate-normalised HSF1 focus index: stronger effect = lower value
# [16] = polyglutamine-triggered caspase-3 activation inhibitors, cell-based (AID 1583); conditions: polyglutamine-induced caspase-3 activation, cell assay; stronger effect = higher value;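 tested at 10 µM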
# [17] = suppressors of polyQ aggregation in yeast, 75Q-TubU reporter (AID 1593); conditions: Yeast 75Q polyglutamine aggregation reporter
# [18] = rescue of polyQ-huntingtin neuronal dysfunction in worms, whole organism, C. elegans mechanosensory neurons, N-terminal huntingtin (AID 1599); conditions: touch response, stronger effect = higher value
# [19] = inhibitors of mitochondrial cytochrome c release, biochemical, purified mitochondria (AID 1603); conditions: stronger effect = lower value;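 also: mouse liver mitochondria challenged with calcium chloride; signal normalized to the plate average as 100%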
# [20] = inhibitors of polyQ protein aggregation (AID 1604); conditions: polyglutamine-induced protein aggregation inhibition assay; stronger effect = higher value; tested at 2.5 µM
# [21] = enhancers of glutamate uptake in motor neurons, MN-1 cell line (AID 1612); conditions: MN-1 motor neuron cells, stronger effect = higher value;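 also: tested at 1 µM final; 0% = mean of DMSO vehicle wells on each plate; positive means more glutamate uptake than control and negative means less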
# [22] = reducers of polyQ inclusions in PC12 cells, cell-based, NGF-treated PC12, GFPQ80 (AID 1614); conditions: PC12 NGF-treated GFP-polyQ80 inclusion reduction;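 also: lower means fewer inclusions and 0 means no inclusions at all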
# [23] = suppressors of polyglutamine aggregation in yeast, 75Q-TubH (AID 1616); conditions: S. cerevisiae 75Q-TubH polyglutamine aggregation suppression; stronger effect = higher value
# [24] = molecular target: Mitogen-activated protein kinase 7 (Homo sapiens) (UniProt Q13164); assay: ERK5 transactivation activators in reporter cells, primary screen, cell-based, HTS (AID 1508626;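 active = luciferase signal above three times the same-plate solvent-only control wells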;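 also: luciferase driven by Gal4-ERK5 fusion binding five Gal4 sites before minimal TATA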); conditions: HeLa Gal4-ERK5 transactivation, 18 h, at 5 µM, stronger effect = higher value
# [25] = stronger effect = lower value, cell number ratio, induced over uninduced
# [26] = measured here: relative caspase fold change +Dox/-Dox
# [27] = measured here: total cells with miR-34 induction, stronger effect = lower value
# [28] = measured here: total cells without miR-34 induction
# [29] = measured here: epithelial PC-3E GFP cell survival
# [30] = measured here: mesenchymal TEM4-18 mCherry cell survival
# Sequence of Mitogen-activated protein kinase 7 (Homo sapiens) (Q13164 whole entry, looked up, the tested form may be a part): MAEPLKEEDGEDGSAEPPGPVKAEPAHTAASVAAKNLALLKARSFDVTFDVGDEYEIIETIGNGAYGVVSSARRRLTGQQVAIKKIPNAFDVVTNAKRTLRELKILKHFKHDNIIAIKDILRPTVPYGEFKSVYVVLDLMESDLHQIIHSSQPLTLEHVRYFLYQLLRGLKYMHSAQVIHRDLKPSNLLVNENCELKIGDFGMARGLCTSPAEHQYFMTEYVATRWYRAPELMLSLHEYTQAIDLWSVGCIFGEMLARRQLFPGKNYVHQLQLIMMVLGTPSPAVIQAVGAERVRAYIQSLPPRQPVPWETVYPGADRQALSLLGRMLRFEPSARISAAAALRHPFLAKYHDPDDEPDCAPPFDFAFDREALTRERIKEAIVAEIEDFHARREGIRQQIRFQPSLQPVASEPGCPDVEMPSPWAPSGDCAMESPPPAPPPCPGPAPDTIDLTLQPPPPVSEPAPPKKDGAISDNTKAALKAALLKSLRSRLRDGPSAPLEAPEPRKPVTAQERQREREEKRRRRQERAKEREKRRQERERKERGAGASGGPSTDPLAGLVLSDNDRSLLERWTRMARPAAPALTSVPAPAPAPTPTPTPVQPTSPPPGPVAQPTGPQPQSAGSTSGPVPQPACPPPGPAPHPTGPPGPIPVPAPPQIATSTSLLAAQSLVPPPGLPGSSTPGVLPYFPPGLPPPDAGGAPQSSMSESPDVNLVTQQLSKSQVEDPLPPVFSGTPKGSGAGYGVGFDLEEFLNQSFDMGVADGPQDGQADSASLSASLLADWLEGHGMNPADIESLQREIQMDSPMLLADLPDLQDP
smiles,measurement,setting,value
CC(C)[C@H](CO)Nc1nc(Nc2cccc(Cl)c2)c2ncn(C(C)C)c2n1,remaining activity,[1],115% (inactive)
same,AC50,[2],14.8 µM (active)
same,AC50,[3],20.9 µM (active)
same,AC50,[4],16.6 µM (active)
same,AC50,[5],14.8 µM (active)
same,AC50,[6],14.8 µM (active)
same,AC50,[7],7.42 µM (active)
same,AC50,[8],20.9 µM (active)
same,AC50,[9],14.8 µM (active)
same,IC50,[10],16.6 µM (active)
same,fold change,[11]; [25],1.01 (inactive)
same,fold change,[11]; [26],0.968
same,cell count,[11]; [27],1040
same,cell count,[11]; [28],1030
same,z-score,[12],-0.745 (inactive)
C/C=C(/C)C(=O)O[C@@H]1[C@H](OC(C)=O)[C@@]2(CO)C(CC1(C)C)C1=CCC3[C@@]4(C)CC[C@H](O[C@@H]5O[C@H](C(=O)O)[C@@H](O[C@@H]6O[C@H](CO)[C@@H](O)[C@H](O)[C@H]6O)[C@H](O)[C@H]5O[C@@H]5O[C@H](CO)[C@@H](O)[C@H](O)[C@H]5O)[C@](C)(CO)C4CC[C@@]3(C)[C@]1(C)C[C@H]2O (stereo not given in full),parasite load remaining,[13],66% (inactive)
same,viability,[13],87.2%
same,red/green cell ratio (normalised),[14],0.77 (inactive)
same,normalised cell number,[14]; [29],1.1
same,normalised cell number,[14]; [30],0.85
O=C1C(Cl)=C(NCCN2CCOCC2)C(=O)c2ncccc21,remaining activity,[1],118% (inactive)
same,AC50,[2],8.33 µM (active)
same,AC50,[3],6.62 µM (active)
same,AC50,[4],3.32 µM (active)
same,AC50,[5],4.69 µM (active)
same,AC50,[6],3.32 µM (active)
same,AC50,[7],6.61 µM (active)
same,AC50,[8],2.64 µM (active)
same,AC50,[9],4.68 µM (active)
same,IC50,[10],18.6 µM (active)
same,fold change,[11]; [25],0.881 (inactive)
same,fold change,[11]; [26],1.4
same,cell count,[11]; [27],1390
same,cell count,[11]; [28],1580
same,SSMD,[15],6.65
same,cell count,[15],6880
same,plate-normalised HSF1 focus index,[15],1.4 (inactive)
same,z-score,[12],-0.82 (inactive)
CC(C)(C)NC[C@@H](O)COc1nsnc1N1CCOCC1,inhibition,[16],6.36%
same,score,[17],1.66
same,rescue above control,[18],-14.1
same,cytochrome c release ratio,[19],1.02
same,inhibition of aggregation,[20],-23.4%
same,glutamate uptake change,[21],14.7%
same,inclusion score,[22],2
same,aggregation suppression score,[23],1.29
same,parasite load remaining,[13],198% (inactive)
same,viability,[13],72.4%
same,red/green cell ratio (normalised),[14],1.2 (inactive)
same,normalised cell number,[14]; [29],0.88
same,normalised cell number,[14]; [30],1.05
O=C(/C=C/c1ccc(O)c(O)c1)OC(Cc1ccc(O)c(O)c1)C(=O)O (stereo not given),parasite load remaining,[13],107% (inactive)
same,viability,[13],70.8%
same,red/green cell ratio (normalised),[14],1.03 (inactive)
same,normalised cell number,[14]; [29],1.08
same,normalised cell number,[14]; [30],1.12
C=C(C)[C@H]1CC=C(C(=O)O)CC1,inhibition,[16],10.7%
same,score,[17],0.26
same,rescue above control,[18],-1.74
same,cytochrome c release ratio,[19],0.96
same,inhibition of aggregation,[20],-3.17%
same,glutamate uptake change,[21],-7.46%
same,inclusion score,[22],2
same,aggregation suppression score,[23],0.107
same,parasite load remaining,[13],101% (inactive)
same,viability,[13],69.4%
same,red/green cell ratio (normalised),[14],0.84 (inactive)
same,normalised cell number,[14]; [29],1.08
same,normalised cell number,[14]; [30],0.92
same,luciferase signal,[24],24 AU (inactive)
